Pf growth 96h: P. falciparum growth inhibition at 96 hours | 320,000 tested, 6.9% active | Potency, µM (highest dose often 28.7 µM), usual class: inhibitors | P. falciparum luciferase reporter growth, 96 h | AID 504834
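Readout is luminescence from an integrated firefly luciferase in P. falciparum. Red cells, 2% hematocrit and 0.05% parasitemia final, were cultured with compound through two parasite generations (96 hours) at 37 C, 5% CO2.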
HCMV inh: inhibitors of human cytomegalovirus | HFF cells, HCMV-luciferase reporter, 72 h; active compounds read low | activity change, negative = inhibition, % at 57.5 µM | 410,000 tested, 4.5% active | AID 1259415; in the data active = activity change below about -60%; inconclusive = no clear call, values can overlap the other calls; inactive = above about -39%
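Inhibition of viral replication was scored as loss of reporter luminescence in HFFs infected with HCMV-luciferase (MOI 1 PFU/cell) for 72 h; compounds tested at 2 doses, normalized to buffer and Salinomycin controls.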
HCV inh: inhibitors of hepatitis C virus infection; Huh7.5.1 HCVcc-Cre infection, luciferase reporter, 44 h; Potency, µM (doses to about 41.8 µM), most hits filed as inhibitors; 340,000 tested, 3.4% active; AID 651820
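1,000 cells/well; 4 h culture; + compound; + HCVcc-Cre (~0.5 moi); 44 h; luciferase substrate, RT 15 min; read 15 sec.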
Pf growth 48h: P. falciparum growth inhibition at 48 hours (one generation) | P. falciparum luciferase growth in erythrocytes, 48 h | Potency, µM (series often up to 28.7 µM), hits mostly inhibitors | 310,000 tested, 5.9% active | AID 504832
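Here the parasites carry a stable luciferase gene and grow inside erythrocytes in Albumax-based RPMI medium with compound for one erythrocytic cycle. Activity is scored as loss of luminescent signal.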
CHX counter: counter-screen hit for Shiga toxin inhibitors, cycloheximide | 300,000 tested, 12% active | cell reporter, cycloheximide protein synthesis inhibition counterscreen | max response, %; in the data active = max response mostly above about 13%, no sharp cut-off; inactive = mostly below about 14%; note: read at 38.3 µM for the half of the compounds with a filed dose
Shiga inhibitor: inhibitors of Shiga toxin in Vero cells; Vero cells, Shiga toxin protein synthesis inhibition reporter; inhibition, % at 38.7 µM; 290,000 tested, 9.2% active; AID 2315; in the data active = inhibition mostly above about 28%, no sharp cut-off; inactive = mostly below about 43%
Each line names hits and unclear results; the compound was inactive in the other large screens. Compounds with a hit are over-represented: about 21% of the library has one in this group of screens. Unless noted, calls come from the whole dose curve; as a rule, active = well fitted inhibition curve with a large enough effect; inconclusive = small, poorly fitted or top-dose-only effect, or another doubt; inactive = no such curve, though single readings can be large or run the other way.

CC[C@H](C)[C@H](NC(=O)[C@H](CC(C)C)NC(=O)[C@H](CC(N)=O)NC(=O)[C@@H](NC(=O)[C@@H](N)Cc1ccc(O)cc1)[C@@H](C)CC)C(=O)N[C@@H](Cc1ccc(O)cc1)C(=O)N[C@@H](CCCN=C(N)N)C(=O)N[C@@H](CC(C)C)C(=O)N[C@@H](CCCN=C(N)N)C(=O)N[C@@H](Cc1ccc(O)cc1)C(N)=O	none (no result: Pf growth 96h, HCMV inh, HCV inh, Pf growth 48h)
Cc1cccc(NC(=O)C2CCCN2S(=O)(=O)c2ccc3nc(-c4ccccc4)[nH]c3c2)c1 (centres undefined)	none (no result: Pf growth 96h, HCV inh, Pf growth 48h, CHX counter, Shiga inhibitor)
COCCn1c(C)cc(C(=O)CSc2nc3nc(C)cc(C)n3n2)c1C	Pf growth 96h inconclusive, Pf growth 48h inconclusive
COC(=O)C1CCN(C(=O)c2cc3c(=O)n4cccc(C)c4nc3n2Cc2ccccc2)CC1	Pf growth 96h 4.15µM, Pf growth 48h 5.86µM
C/C(Cn1nnc([N+](=O)[O-])n1)=N\NC(=O)c1ccncc1	Pf growth 96h inconclusive
CC1=C(C(=O)N(C(C)C)C(C)C)CC(CC(=O)NC(c2ccccc2)c2ccccc2)C(=O)N1CCC1=CCCCC1 (centres undefined)	HCMV inh -109.9 (no result: Pf growth 96h, HCV inh, Pf growth 48h, CHX counter, Shiga inhibitor)
CSc1nc(Oc2cccc(C(F)(F)F)c2)cc(C(F)(F)F)n1	Pf growth 96h inconclusive, Pf growth 48h inconclusive
Nc1nc(NCCCN2CCOCC2)nc(Nc2cccc(Cl)c2)c1[N+](=O)[O-]	Pf growth 96h inconclusive, HCMV inh inconclusive, HCV inh inconclusive, Pf growth 48h 5.9µM
COc1cc([N+](=O)[O-])c(OC)cc1SCc1n[nH]c(=S)n1-c1ccc(C)cc1	none
CCOc1ccc(-n2c(=O)c3c4c(sc3n(Cc3cccc(C)c3)c2=O)CCCC4)cc1	none (no result: Pf growth 96h, HCV inh, Pf growth 48h, CHX counter, Shiga inhibitor)
COc1ccc(NC(=O)c2sc3nc(N4CCCC4)c4c(c3c2N)CC(C)(C)OC4)cc1	Pf growth 96h 12µM, HCMV inh inconclusive, Pf growth 48h 13µM
CCOc1ccc(N(CC(=O)Nc2cccc(N(C)S(C)(=O)=O)c2)S(=O)(=O)c2ccccc2)cc1	Pf growth 96h inconclusive, HCMV inh -64, HCV inh inconclusive, Pf growth 48h inconclusive
Cc1ccc(S(=O)(=O)N2CCN(C(=O)CCc3nc4ccccc4c(=O)[nH]3)CC2)c(C)c1	Pf growth 96h 11.7µM, Pf growth 48h inconclusive (no result: CHX counter, Shiga inhibitor)
COc1ccccc1NC(=O)Nc1nc(CC(=O)N2CCN(c3ccccc3OC)CC2)cs1	Pf growth 96h inconclusive, HCV inh 10µM, Pf growth 48h inconclusive (no result: CHX counter, Shiga inhibitor)
CCCC[C@@H]1C[C@H]1[C@@H](NC(=O)c1cccs1)c1ccc(Cl)cc1	Pf growth 96h 9.28µM, Pf growth 48h inconclusive (no result: HCMV inh)
CCN1CCCC1CN(Cc1cc2ccc(C)cc2[nH]c1=O)C(=S)Nc1cccc(OC)c1 (centres undefined)	HCV inh inconclusive, Pf growth 48h 10.4µM
Cc1cccc(NC(=O)CCS(=O)(=O)c2ccccc2)n1	Shiga inhibitor 54
CC(=O)Nc1c(C)nn(-c2ccccc2)c1N1CCC(C(=O)NCc2ccc(F)cc2)CC1	none (no result: Pf growth 96h, HCV inh, Pf growth 48h, CHX counter, Shiga inhibitor)
Cc1cccc(NC(=O)c2cccc(NC(=O)c3ccco3)c2)c1	none (no result: Pf growth 96h, Pf growth 48h, CHX counter, Shiga inhibitor)
CCn1c(SCC(=O)Nc2ccc(Cl)cc2)nc2nc3c(cc2c1=O)CCCC3	Pf growth 96h 13µM, HCMV inh inconclusive, HCV inh inconclusive, Pf growth 48h inconclusive
CC(=O)Nc1ccc(OCC(O)CN2CCN(c3ccc(F)cc3)CC2)cc1 (centres undefined)	none (no result: Shiga inhibitor)
COc1ccc(C(=O)Nc2ccccc2C(=O)N/N=C/c2cccc3ccccc23)cc1	CHX counter 31, Shiga inhibitor 119
COc1ccc(CCNC(=O)C(=O)NCC2OCCN2S(=O)(=O)c2ccc3c(c2)OCCO3)cc1 (centres undefined)	Pf growth 96h inconclusive, HCV inh inconclusive, CHX counter 34
CCOC(=O)N1CCN(S(=O)(=O)N2CCCC(C(=O)NCCc3ccc(OC)c(OC)c3)C2)CC1 (centres undefined)	Pf growth 96h inconclusive
CCn1nc(C)c(CNC(=O)C2CCC(=O)N(CCc3ccc(Cl)cc3)C2)c1C (centres undefined)	Pf growth 96h 9.3µM
Cc1ccc(NC(=O)C2CC(=O)NC(Nc3cccc(C)c3)=N2)cc1 (centres undefined)	Pf growth 96h 2.1µM
COc1ccc2cc3cc(C(=O)Nc4ccccc4N4CCN(C)CC4)oc3nc2c1	Pf growth 96h inconclusive, HCV inh 10µM, Pf growth 48h inconclusive
CCC(=O)NNc1nc2c(C)cc(C)cc2s1	none
Cc1ccc(C)c(S(=O)(=O)N2CCN(C(=O)CCc3c[nH]c4ccccc34)CC2)c1	Pf growth 96h inconclusive, Pf growth 48h inconclusive (no result: CHX counter, Shiga inhibitor)
O=C(NC(NC(=S)Nc1ccc(F)c([N+](=O)[O-])c1)C(Cl)(Cl)Cl)C(c1ccccc1)c1ccccc1 (centres undefined)	none (no result: Pf growth 96h, HCMV inh, HCV inh, Pf growth 48h)
Cc1ccc(-c2cc(C(=O)Nc3ccc(S(=O)(=O)Nc4cc(C)on4)cc3)c3ccccc3n2)c(C)c1	Pf growth 96h 7.38µM, Pf growth 48h inconclusive
COc1ccc(-c2nc3c4ccccc4ccn3c2CN2CCOCC2)cc1OC	HCV inh inconclusive, CHX counter 32, Shiga inhibitor 74
COc1ccccc1CNc1cc(C)ccn1	none (no result: Shiga inhibitor)
CC(=O)c1ccc(C(=O)N2CCCC(CO)(Cc3ccccc3C)C2)s1 (centres undefined)	Pf growth 96h inconclusive
CSc1ccc(-c2nc3cccc(C)n3c2Nc2ccc3c(c2)OCO3)cc1	none (no result: Pf growth 96h, HCV inh, Pf growth 48h, CHX counter, Shiga inhibitor)
COc1ccc(N2CCN(C(=O)c3cccc(S(=O)(=O)N4CCc5ccccc54)c3)CC2)cc1	HCV inh inconclusive (no result: Pf growth 96h, Pf growth 48h, CHX counter, Shiga inhibitor)
Cc1ccccc1NC(=O)c1cccc(S(C)(=O)=O)c1	HCMV inh -102
O=c1[nH]c(=O)n(C2CCCCCC2)c(O)c1C=NCc1ccc(F)cc1	Pf growth 48h inconclusive
CCOC(=O)C1(CC2CCCCO2)CCN(Cc2nc3ccccc3nc2C)CC1 (centres undefined)	Pf growth 96h 11.7µM, Pf growth 48h inconclusive
COc1ccc(Nc2nc(C(=O)NCCCN3CCOCC3)cs2)cc1	none
Nc1c2c(nc3ccccc13)CCN(Cc1ccccc1)C2	Pf growth 96h 8.3µM, HCV inh inconclusive, Pf growth 48h inconclusive, CHX counter 15
CCCN(Cc1ccc(N(C)C)cc1)CC1CC1	Pf growth 96h 2.1µM (no result: Pf growth 48h)
Cc1ccc(/C=C2/Sc3ccccc3N(CC(=O)NCCCOC(C)C)C2=O)cc1	HCMV inh inconclusive, HCV inh inconclusive
COc1ccc(Cl)cc1NC(=O)CN(C)C(=O)C12CC3CC(CC(Cl)(C3)C1)C2	Pf growth 96h inconclusive
O=C1CC(C(=O)Nc2ccccc2)N=C(N2CCCCC2)N1 (centres undefined)	none (no result: Pf growth 96h)
CC(C)c1ccc(-c2nnn(CCC#N)n2)cc1	CHX counter 27, Shiga inhibitor 72
CC(=O)/C(C#N)=C1\NC(=O)C(Cc2ccc(F)cc2)S1 (centres undefined)	HCMV inh -83.2, Pf growth 48h inconclusive
Cc1ccc(S(=O)(=O)c2cn(CC(=O)Nc3ccc4c(c3)OCO4)c3ccc(F)cc3c2=O)cc1	none (no result: Pf growth 96h, HCV inh, Pf growth 48h, CHX counter, Shiga inhibitor)
CC(NC(=O)/C(=C/c1cccc([N+](=O)[O-])c1)NC(=O)c1ccco1)C(=O)O (centres undefined)	Pf growth 96h inconclusive
NNC(=O)c1cccc(Cn2cc(Br)c([N+](=O)[O-])n2)c1	Pf growth 48h inconclusive
Cc1cc(N2CCN(C)CC2)ccc1NC(=O)c1c2c(nc3ccccc13)CCN(Cc1ccccc1)C2	Pf growth 96h inconclusive, HCV inh 2µM, Pf growth 48h inconclusive (no result: HCMV inh)
CCOC(=O)C1CCN(c2c(NCCC(C)C)c(=O)c2=O)CC1	none
COc1ccc(/C=N/NC(=O)c2ccoc2C)cc1COc1c(C)cccc1C	Pf growth 96h 10µM, HCMV inh -97, HCV inh inconclusive, Pf growth 48h inconclusive, CHX counter 33, Shiga inhibitor 117
COc1cccc(C(=O)N/N=C(/c2ccccc2)c2ccccn2)c1	Pf growth 96h inconclusive, HCMV inh -101.8, HCV inh inconclusive, Pf growth 48h 9.28µM
COCCNC(=S)Nc1cc2oc3ccccc3c2cc1OC	HCV inh inconclusive, Pf growth 48h inconclusive, CHX counter 16
C[C@H](NC(=O)c1nc[nH]c1C(=O)N[C@@H](CCCCNC(=O)OC(C)(C)C)C(=O)OC(C)(C)C)C(=O)OC(C)(C)C	Pf growth 96h 13.1µM, HCV inh inconclusive, Pf growth 48h 9.28µM
